Artemis endo inh: Artemis endonuclease inhibitors, primary screen, biochemical, fluorescence intensity, FAM/BHQ-1 hairpin substrate | inhibition, % at 10 µM | recombinant Artemis, quenched FAM hairpin cleavage fluorescence | 30,000 compounds, 0.78% hits | AID 686954, 2013 | Protein artemis (Homo sapiens), Q96SD1;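 active = at 10 µM dose, at least 30% inhibition, measured as corrected fluorescence normalized to stimulator and neutral control wells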
Target sequence (Q96SD1 whole entry, looked up): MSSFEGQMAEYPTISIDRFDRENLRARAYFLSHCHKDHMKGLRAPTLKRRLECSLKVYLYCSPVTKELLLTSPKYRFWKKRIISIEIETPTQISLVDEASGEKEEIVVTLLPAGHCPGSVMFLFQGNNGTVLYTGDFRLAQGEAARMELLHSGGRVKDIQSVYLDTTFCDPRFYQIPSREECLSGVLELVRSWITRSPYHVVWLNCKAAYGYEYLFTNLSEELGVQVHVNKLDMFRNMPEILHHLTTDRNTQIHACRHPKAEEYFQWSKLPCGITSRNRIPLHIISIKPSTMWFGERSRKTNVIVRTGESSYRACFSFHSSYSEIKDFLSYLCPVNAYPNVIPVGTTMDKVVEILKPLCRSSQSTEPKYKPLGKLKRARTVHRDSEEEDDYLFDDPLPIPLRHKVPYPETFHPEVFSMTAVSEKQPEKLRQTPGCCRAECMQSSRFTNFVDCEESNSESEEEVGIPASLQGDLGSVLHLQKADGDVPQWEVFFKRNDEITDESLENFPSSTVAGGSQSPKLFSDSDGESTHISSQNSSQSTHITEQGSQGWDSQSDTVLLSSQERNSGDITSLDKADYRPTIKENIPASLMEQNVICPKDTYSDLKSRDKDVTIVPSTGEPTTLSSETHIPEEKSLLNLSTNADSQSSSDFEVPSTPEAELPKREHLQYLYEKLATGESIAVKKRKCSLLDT
* = called active by the depositor. The entries come from a sample that favours hits as a whole.

SMILES | Artemis endo inh
COc1ccc(CN2C(=O)c3ccccc3C(/C=N\OCc3ccc(C)cc3)C2=O)cc1 (configuration not stated) | 14
Nc1ccc(Oc2ccc3nc(-c4ccccc4)c(-c4ccc([N+](=O)[O-])cc4)nc3c2)cc1 | 7
CN(C)c1ccc(/C=N/NC(=O)CN(c2cccc(Cl)c2)S(C)(=O)=O)cc1Br | 14
O=C(Cc1ccsc1-c1ccccc1)NO | 64*
CC12CCC(C(=O)NCc3ccc4c(c3)OCO4)(C(=O)C1=O)C2(C)C (configuration not stated) | -1
COc1ccc(C(=O)NCCNC(=O)c2cc(OCC(F)(F)F)ccc2OCC(F)(F)F)cc1 | -15
O=C(Cc1cn2ccsc2n1)Nc1nc2c(s1)CN(Cc1ccccc1)CC2 | 57*
Nc1c(-c2ccccc2)cnn1C1CCS(=O)(=O)C1 (configuration not stated) | -17
COc1cccc(/C=N/NC(=O)c2ccc(-c3ccccc3)cc2)c1O | 13
CCOc1ccccc1N1CCN(C(=O)C(F)(F)F)CC1 | -4
COc1ccc(C2C(C(=O)c3ccc(C)o3)=C(O)C(=O)N2c2cc(C)on2)cc1OC (configuration not stated) | 2
COCCn1nnnc1C(c1ccc(OC)c(OC)c1)N1CCN(c2nc3ccccc3s2)CC1 (configuration not stated) | -5
CC(C)C(C(=O)O)N1C(=O)/C(=C/C=C/c2ccco2)SC1=S (configuration not stated) | 39*
O=S(=O)(c1ccc2nc(-c3ccco3)c(-c3ccco3)nc2c1)N1CCOCC1 | 28
Cc1ccc(NC2=NC(=S)N(CC#N)C23CCCCC3)cc1 | 2
Brc1ccc(-c2cnnc(N3CCCC3)n2)cc1 | -12
COc1cc2ccccc2c2c1CCCC2=O | 3
CCOC(=O)c1c(NC(=O)CSc2nncs2)sc(C)c1C | -5
CC1(C)CC(=O)c2c(n(-c3cccc4ccccc34)ccc2=O)C1 | 5
O=C(Nc1ccccc1)OCc1cc(-c2ccccc2Cl)on1 | 12
Cc1cc(NS(=O)(=O)c2ccc(NC(=S)NC(=O)c3ccc(Cl)cc3Cl)cc2)no1 | 30*
Cc1nc2cc(-c3ccsc3-n3c(C)ccc3C)[nH]n2c(=O)c1Cl | 30*
Cc1cc(C)n(-c2cc(N3CCN(C(=O)c4cccc(F)c4)CC3)ccc2[N+](=O)[O-])n1 | 8
c1ccc(N2CCN(c3nc(-c4ccccn4)nc4ccccc34)CC2)cc1 | 93*
CCOc1ccc(C(=O)c2cc([N+](=O)[O-])ccc2Cl)cc1 | 5
SMILES | Artemis endo inh
O=C(Nc1ncc2c(n1)CC(c1ccco1)CC2=O)c1ccccc1 (configuration not stated) | -3
O=c1c(Cl)c(N/N=C/c2ccc(Br)cc2)cnn1-c1ccccc1 | 19
COc1ccccc1N1CCN(c2nc(N)c(C#N)c(CC#N)c2C#N)CC1 | -3
N#Cc1c(N2CCCCC2)nc(N)c2c(N)nc3c(c12)CC(c1ccccc1)O3 (configuration not stated) | 13
Cc1ccc(/C=N\NC(=O)C2COc3cc4ccccc4cc3O2)o1 (configuration not stated) | 4
CCn1c(SCC(=O)Nc2oc(-c3ccccc3)c(-c3ccccc3)c2C#N)nnc1-c1ccncc1 | 31*
c1ccc(-c2cn3c(n2)CCC3)cc1 | -5
O=C1CC(c2ccco2)Cc2nc(Nc3nc(-c4ccccc4)c4ccccc4n3)ncc21 (configuration not stated) | 34*
Cc1onc(-c2ccccc2)c1C(N)=O | 3
Cc1cc(OCC(=O)N2CCCC2)cc(C)c1Cl | 4
O=C(COc1ccccc1)NNc1c2ccccc2nc2ccccc12 | 12
CC(C)c1ccc(Nc2nc(NCc3ccco3)nc(N3CCOCC3)n2)cc1 | 21
S=c1[nH]nc(C2COc3ccccc3O2)o1 (configuration not stated) | 31*
COc1ccccc1NC(=O)c1[nH]c(C)c(C(C)=O)c1C | -4
CCOc1ccccc1C1CC(=O)NC(SCC(=O)Nc2nccs2)=C1C#N (configuration not stated) | -1
c1ccc2c(N3CCCCCC3)nc(-c3ccncc3)nc2c1 | 2
C=CCn1c(=O)c(C(=O)Nc2cccnc2)c(O)c2ccccc21 | 16
CC(C)c1nc2sc3c(SCC(=O)NCc4ccco4)ncnc3c2c2c1CCC2 | 29
COc1cc(CNCCc2c[nH]c3ccccc23)ccc1OCc1ccc(F)cc1 | 10
CCCC(=O)C1=C(O)C(C(=O)OC)C(C)(C)CC1=Nc1ccncc1 (configuration not stated) | -7
CCn1c(NN)nc2sc3c(c2c1=O)CCC3 | 1
Cc1ccc(S(=O)(=O)N2CCOCC2)cc1C(=O)N1c2ccccc2Sc2ccccc21 | 7
COc1cccc(/C=N/NC(=O)CSc2nnc(C)n2-c2ccccc2)c1OC | -10
CCCC(=O)N1CCN(c2nc(CC(C)C)c3c(c2C#N)CCC3)CC1 | 13
COc1cc(NS(=O)(=O)c2ccc(NC(=O)C34CC5CC(CC(C5)C3)C4)cc2)ncn1 | 5
SMILES | Artemis endo inh
CCSc1c(-c2ccccc2)nc2c(C)cccc2c1C(=O)O | 7
O=C(Nc1nc2nc(-c3ccccc3)cc(=O)n2[nH]1)c1ccccc1 | -1
O=C(Nc1ccc(Cl)c(C(F)(F)F)c1)NC1CC2CCCC(C1)N2C1CC1 (configuration not stated) | -4
CSC1=N/C(=C\c2ccc(C)o2)C(=O)S1 | 7
O=C(COc1ccccc1C(=O)N/N=C\c1ccc(O)c(O)c1)N/N=C/c1ccc(O)c(O)c1 | 66*
O=c1cc(-c2ccccc2)nc2nc(-c3ccco3)[nH]n12 | 36*
CCCc1nc2ccccc2c(=O)n1/N=C/c1ccc(O)cc1O | 5
Cc1nn(Cc2c(Cl)cccc2Cl)c(C)c1NC(=O)c1cnn2c(C(F)F)cc(-c3ccccc3)nc12 | 25
COC(=O)c1ccc(NC(=O)CSc2nnc(C(C)NC(=O)c3ccccc3Cl)n2C)cc1 (configuration not stated) | 3
Cc1cc(C)n(-c2cc(N3CCN(C(=O)c4ccccc4C)CC3)ccc2[N+](=O)[O-])n1 | 4
COc1ccc(Nc2nc(Nc3ccc(OC)cc3)nc(SC3=NCCS3)n2)cc1 | 79*
O=c1cc(-c2ccccc2)nc2nc(CCc3ccccc3)[nH]n12 | 0
CCOC(=O)c1cc2cc(OC)ccc2nc1C | 2
O=C(Cn1c(C(F)(F)F)nc2ccccc21)c1ccc(F)cc1 | -4
COc1cccc(/C=N/NC(=O)c2[nH]c(C)c(C(=O)N/N=C/c3cccc(OC)c3O)c2C)c1O | 91*
COC(=O)c1ccc(C2/C(=C(/O)c3ccc(OC(C)C)cc3)C(=O)C(=O)N2c2cc(C)on2)cc1 (configuration not stated) | 32*
NC(=O)C(c1ccc(Cl)cc1)c1ccc(Sc2ccc(Cl)cc2)nn1 (configuration not stated) | 10
O=C(Nc1cccnc1)c1cnn2c(C(F)F)cc(C3CC3)nc12 | -4
O=C(Nc1cccc2nsnc12)c1ccc(-c2cccc(Cl)c2)o1 | 46*
COc1cccc(-c2cc(C(F)(F)F)n3ncc(C(=O)O)c3n2)c1 | -2
CC1(C)CC(=O)C2=C(C1)Oc1nc3ccccc3cc1C2C(C#N)C#N (configuration not stated) | -4
CCCNC(=O)c1cnc(Sc2ncc(C(F)(F)F)cc2Cl)n1C | -1
COC(=O)c1[nH]c(=O)c2ccccc2c1O | 28
CCc1nnc(NC(=O)CSc2nc3cccnc3n2Cc2ccccc2)s1 | -5
O=C(Cn1cnc2c(cnn2-c2ccc(F)cc2)c1=O)OCc1ccccc1 | -1
COC(=O)c1ccc(C2/C(=C(/O)c3ccc(OC)cc3)C(=O)C(=O)N2c2cc(C)on2)cc1 (configuration not stated) | 19

High-throughput results: PubChem, Sanford-Burnham Center for Chemical Genomics
